High-throughput results: PubChem BioAssay, several laboratories
Mtb hypoxia rep: PubChem AID 1159583. M. tuberculosis hypoxia-regulated fluorescent reporter, fluorescence. fluorescence inhibition, % (test concentration not listed). 300,000 tested, 0.1% active; in the data active means fluorescence inhibition mostly above about 23%, no sharp cut-off; inactive means mostly below about 17%
Sa RN4220 lethal: growth inhibition of S. aureus RN4220, primary screen, OD600; 16 h; inhibition, % (concentration not given with the values); 330,000 tested, 0.33% active; in the data active means inhibition above about 85%;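 further: plate controls were untreated cells for no effect and reference antibiotic for full effect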
Sa ugtP lethal: growth inhibition of ugtP-null S. aureus, primary screen, RN4220 ugtP deletion, OD600 | 16 h | growth inhibition, % (test concentration not listed) | 330,000 tested, 0.54% active | AID 1259309, 2017; in the data active means growth inhibition above about 68%;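 further: plate controls were untreated wells for no effect and antibiotic for full effect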
Vc quorum ag-1: inducers of Vibrio cholerae quorum light production without autoinducers, primary screen, BH1578 luxS cqsA deficient, single point | V. cholerae BH1578 lux reporter, luminescence, 6 h | activation, % at 18.7 µM | 350,000 tested, 0.16% active | AID 588436, 2011; in the data active means activation mostly above about 9.7%, no sharp cut-off
PfHsp40 rescue: rescue of yeast from PfHsp40 toxicity, primary screen, S. cerevisiae, ATP luminescence. S. cerevisiae expressing PfHsp40, growth rescue. growth rescue, % at 12.5 µM. 340,000 tested, 0.68% active. AID 504582, 2011; in the data active means growth rescue above about 28%, passing the limit was not always enough;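 further: yeast W303a lacking pdr1 and pdr3 grown in galactose medium; growth measured after three days at 30 °C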
CCHF vOTU inh: CCHFV vOTU protease inhibitors, primary screen, biochemical, Pep-AMC substrate, fluorescence | inhibition, % at 11.5 µM | 370,000 tested, 0.55% active | AID 651958, 2012; in the data active means inhibition above about 30%; further: 0% = vehicle wells with enzyme and 100% = no enzyme wells
Vc quorum ag-2: V. cholerae lux activation without autoinducers – BH1578 luxS cqsA deficient, cherry-pick, plate reader, dose response | 620 tested, under 10 active | activation, % at 50 µM | V. cholerae BH1578 lux reporter, luminescence, 6 h | shares compounds with Vc quorum ag-1; call rule not given here
Starred values were filed as active, the others as inactive; i = inactive; · = no result shown; + = active, no number. Hits are enriched below; roughly 1.7% of the tested compounds scored in any of these assays.

SMILES	Mtb hypoxia rep	Sa RN4220 lethal	Sa ugtP lethal	Vc quorum ag-1	PfHsp40 rescue	CCHF vOTU inh	Vc quorum ag-2
CCOc1ccc(CC(O)=C2C(=O)CC(C)(C)CC2=NCC(=O)O)cc1OCC	8	4	-7	·	·	·	·
COc1ccccc1NC(=O)COC(=O)c1cn(C)c2ccccc12	0	7	-9	+	1	13	268
CC(=NNC(=O)c1cccc(S(=O)(=O)N2CCOCC2)c1)c1ccc(O)cc1	1	1	4	·	·	·	·
COc1ccc(CNC(=O)c2ccc(Cl)c(S(=O)(=O)N3CCOCC3)c2)cc1OC	9	6	4	57*	-2	·	0
N#CCSc1ccccc1NC(=O)COC(=O)CCNC(=O)c1ccc([N+](=O)[O-])cc1	3	3	4	9	1	-13	0
COc1ccc(OCCOC(=O)c2cccs2)cc1	1	2	4	524*	0	3	152
Cn1c(=O)c2c(nc(NCc3ccccc3)n2C)n(C)c1=O	3	5	3	-2	2	-9	·
O=C(NN=Cc1cn(-c2ccccc2)nc1-c1cc2ccccc2o1)c1ccncc1	5	-3	39	·	·	·	·
COc1ccc(C2CC(=O)C=C(c3ccccc3C(F)(F)F)C2)cc1 (stereo not given)	6	1	35	·	·	·	·
CC1=CC(=O)c2ccccc2C1=O	1	13	-2	0	-1	11	·
COc1ccccc1NC(=O)COC(=O)c1cc(C)oc1C	4	5	10	·	-1	1	i
COc1ccc(C(C)=NNC2=NCCN2)cc1Cl	7	3	4	·	·	·	·
Cc1ccc(OCCNC(=O)c2ccco2)cc1C	22	-10	-4	+	0	-1	500
Cc1cccc(C(=O)N2c3ccccc3C(=O)OC2c2ccc3c(c2)OCO3)c1 (stereo not given)	·	-3	-6	32*	0	-1	4
CCn1cc(C(=O)NC2CCCCC2C)c(=O)c2ccc(C)nc21 (stereo not given)	·	0	-1	30*	1	13	0
CC(C)(C)OC(=O)NC(C(=O)OC(C)(C)C)c1ccc2c(c1)OCO2 (stereo not given)	9	4	0	·	·	·	·
CC1(C)C2CC(=NO)C(C)(/[N+]([O-])=C/c3cccc([N+](=O)[O-])c3)CC21 (stereo not given)	-2	0	-13	·	·	·	·
CCCCN1CCC2C=CCC(C(=O)NCc3ccc(OC)cc3)C2C1=O (stereo not given)	21	3	1	·	·	·	·
COC(=O)[C@]12C[C@H](CC(=O)NCC3CCCCC3)C(=O)N(CCc3ccc(OC)c(OC)c3)C1=C[C@H](C1CCCC1)O[C@@H]2C	·	·	·	·	·	22	·
CCOC(=O)N1CCC(NC(=O)C2CCN(C(=O)N3CC(C)Oc4ccc(C)cc43)CC2)CC1 (stereo not given)	6	0	2	7.6*	1	-6	1
Cc1ccnc(NCc2cc(Cl)cc(Cl)c2O)c1	·	·	·	-1	·	7	·
CCc1nnc(NN=Cc2c(F)cccc2Cl)n1N	3	5	3	·	·	·	·
O=C(CC1NC(=O)NC1=O)Nc1ccc(Cl)cc1 (stereo not given)	5	2	-7	7	0	-4	0
CN(C)C=NNC(=O)c1ccc(Cl)cc1	1	-2	-1	·	·	·	·
CCn1c(=O)c(C(=O)NNC(=O)c2ccccc2Cl)c(O)c2ccccc21	7	14	-16	0	34*	-6	·
SMILES	Mtb hypoxia rep	Sa RN4220 lethal	Sa ugtP lethal	Vc quorum ag-1	PfHsp40 rescue	CCHF vOTU inh	Vc quorum ag-2
CC(C)CC(=O)Nc1ccccc1N1CCN(C(=O)c2ccccc2)CC1	·	3	8	34*	0	6	0
CCCCCCCOC(=O)C1=C(C)Nc2ncnn2C1c1cccs1 (stereo not given)	16	1	-30	-1	2	-6	·
CC(NC(=O)c1nc[nH]c1C(=O)N(C)Cc1ccccc1)c1ccccc1 (stereo not given)	21	9	7	·	·	·	·
COc1ccc(OC)c(C(O)=CC(=O)C(=O)Nc2cc(C)ccc2OC)c1	1	3	1	·	·	·	·
CCOC(=O)c1c(C)[nH]c(C)c1C(=O)COC(=O)c1ccc([N+](=O)[O-])s1	18	3	-4	2	6	19	·
CN(C)c1ccc(-c2cc(C3C4C=CCC[C@@]4(C)C(=O)N3Cc3ccccc3)ccc2F)cc1 (stereo not given in full)	2	-8	14	·	·	·	·
Cc1ccc(Nc2nc(NN=Cc3c[nH]c4ccccc34)nc(N3CCOCC3)n2)cc1	3	4	-17	·	·	·	·
NC(=NCCCCCCN=C(N)/N=C(\N)Nc1ccc(Cl)cc1)/N=C(\N)Nc1ccc(Cl)cc1	·	·	·	0	15	10	·
COc1ccc(C(=O)N2CCC(C(=O)c3ccc(F)cc3)CC2)cc1	8	6	-1	17*	0	10	1
COc1cc(C(=O)N=c2sccn2C)c([N+](=O)[O-])cc1OC	3	3	2	i	-2	8	·
Cn1cccc1CC(=O)NN=C/C=C/c1ccco1	0	2	-4	·	·	·	·
CCCCOn1c(C)c(C(=O)OCC)c2c3nonc3ccc21	1	9	-22	i	1	9	·
C=CCN1C(=O)c2ccc(C(=O)N(C)CC(=O)Nc3ccccc3Br)cc2C1=O	10	3	3	i	2	6	·
Cc1nn2cnnc2c(C)c1Cc1c(F)cccc1Cl	14	4	-1	165*	-2	-17	10
O=C1C(Cl)=C(NCCCN2CCOCC2)C(=O)c2ccccc21	16	23	2	-2	-1	17	·
CCOc1ccc(/C(O)=C2/C(=O)C(=O)N(CCOCCO)C2c2ccccn2)cc1 (stereo not given)	2	0	-1	14	1	3	0
Cc1cccc(N=Cc2[nH]c3ccc(Br)c(Cl)c3c2O)c1	19	35	100*	-1	1	-4	·
COc1ccc(OCCOC(=O)CCS(=O)(=O)c2ccc(C)cc2)cc1	-5	1	10	12	-1	16	0
O=C(COc1ccc(Cl)cc1Cl)Nc1ccc(C(=O)Nc2ccccc2C(=O)O)cc1	22	-2	14	i	-1	2	·
CC(c1ccccc1)N1C(=O)c2ccc(C(=O)Nc3ccccc3C(=O)O)cc2C1=O (stereo not given)	9	29	7	1	1	24	·
CC1CCCN(C(=O)c2ccc3c(=O)n(Cc4ccc5c(c4)OCO5)c(=S)[nH]c3c2)C1 (stereo not given)	0	-13	24	2	2	-4	4
